Hits are enriched below; roughly 19% of the tested compounds scored in any of these assays.
IL1B secr inh: inhibitors of inflammasome signaling (IL-1 beta secretion) | 360,000 compounds, 4.7% hits | AID 743279 | activity change, % at 57.5 µM | THP-1 LPS/ATP IL-1B secretion, AlphaLISA, 16 h; hits give low values; in the data active = activity change below about -50%; inconclusive = mostly about -30% to -49%
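Secreted IL-1B measured by AlphaLISA bead assay after 16 h compound exposure of THP-1 cells; compounds (final up to 57.5 uM) added 1 h before LPS (250 ng/mL) and ATP (1.25 mM) stimulation; lower signal means less secretion.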
TDP1 inh: inhibitors of human tyrosyl-DNA phosphodiesterase TDP1 | 350,000 compounds, 0.28% hits | Potency, µM (top dose mostly 130 µM), for the others: at the top dose activity change, negative = inhibition, hits mostly inhibitors | recombinant TDP1, AlphaScreen DNA substrate cleavage; also: potency is read from the fitted curve at half-maximal effect; nearly all actives have a fitted effect of over 40% in size
Target sequence (Q9NUW8 whole entry, looked up): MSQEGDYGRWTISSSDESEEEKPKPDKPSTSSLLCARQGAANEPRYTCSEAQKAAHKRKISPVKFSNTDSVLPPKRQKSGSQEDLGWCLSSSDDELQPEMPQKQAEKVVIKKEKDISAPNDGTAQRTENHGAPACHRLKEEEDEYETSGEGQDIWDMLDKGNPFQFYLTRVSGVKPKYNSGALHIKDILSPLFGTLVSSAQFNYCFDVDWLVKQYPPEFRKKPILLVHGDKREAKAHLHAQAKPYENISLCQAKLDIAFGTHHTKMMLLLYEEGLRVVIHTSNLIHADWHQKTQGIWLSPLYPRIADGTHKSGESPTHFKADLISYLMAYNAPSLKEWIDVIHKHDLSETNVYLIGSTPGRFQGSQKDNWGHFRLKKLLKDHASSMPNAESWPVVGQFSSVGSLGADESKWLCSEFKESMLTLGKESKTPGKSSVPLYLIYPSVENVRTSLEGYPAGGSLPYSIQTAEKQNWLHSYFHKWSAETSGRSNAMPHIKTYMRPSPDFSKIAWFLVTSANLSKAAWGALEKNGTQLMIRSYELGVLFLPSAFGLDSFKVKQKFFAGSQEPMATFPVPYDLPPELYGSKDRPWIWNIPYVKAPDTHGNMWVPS
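Steps: enzyme plus compound, 15 min RT; add biotin/phosphotyrosine-FITC oligonucleotide (15 nM final), react 5 min; add donor/acceptor beads (10 ug/ml final), 10 min; read AlphaScreen. Tdp1 at 1 nM final.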
Giardia kill: kills Giardia lamblia; 340,000 compounds, 0.15% hits; activity change, % at 7.66 µM, hits read low; Giardia lamblia trophozoite viability; in the data active = activity change below about -80%; inconclusive = between about -30% and that limit;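 also: parasites exposed to compound for two days anaerobically before the ATP read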
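Trophozoite viability was measured as ATP-dependent luminescence, read 15-30 min after reagent addition. Before that, parasites at 100 cells/well were exposed to compounds for 48 h, anaerobically, at 37 deg C.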
DT40 TDP1 no CPT: qHTS for Inhibitors of human tyrosyl-DNA phosphodiesterase 1 (TDP1): qHTS in cells in absence of CPT; DT40 Tdp1-/- hTDP1 cells, no CPT, ATP luminescence, 48 h; Potency, µM (top dose mostly 46.2 µM), without a hit: top-dose activity change, negative = growth inhibition, most hits filed as inhibitors; 420,000 compounds, 15% hits; also: potency is read from the fitted curve at half-maximal effect; nearly all actives have a fitted effect of over 55% in size
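Growth of hTDP1-complemented DT40 Tdp1-knockout cells is measured by ATP luminescence after at least 48 hr compound exposure at 37 °C, with DMSO substituting for the 20 nM CPT used in the parallel screen.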
DT40 TDP1 CPT: growth inhibition of DT40 Tdp1-/-;hTDP1 cells with camptothecin (screen for TDP1 inhibitors); Potency, µM (doses to about 46.2 µM), for the others: at the top dose activity change, negative = growth inhibition, actives largely listed as inhibitors; 420,000 compounds, 12% hits; chicken DT40 Tdp1-/-;hTDP1 cells + 20 nM CPT, ATP luminescence, 48 h; also: potency is read from the fitted curve at half-maximal effect; nearly all actives have a fitted effect of over 55% in size
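Chicken DT40 Tdp1-/- cells complemented with human TDP1, 400 cells/well, exposed to compounds plus 20 nM camptothecin for at least 48 h at 37 C; viability read as ATP content by CellTiter-Glo luminescence.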
ELG1 repair inh: blocks ELG1-dependent DNA repair in HEK293T cells; HEK293T ELG1-luciferase reporter, luminescence, 16 h; DNA damage induced by 5-fluorouridine; Potency, µM (top dose mostly 46.1 µM), for the others: at the highest dose activity change, negative = inhibition, actives largely listed as inhibitors; 330,000 compounds, 2.3% hits; also: potency is read from the fitted curve at half-maximal effect; nearly all actives have a fitted effect of over 55% in size
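DMSO vehicle served as the neutral condition. Each well held 2,000 cells given 5-fluorouridine plus compound; after 16 hr at 37 °C/5% CO2, ONE-Glo was added and luciferase measured 30 min later.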
* marks the source's active call; other numbers are inactive results; i = inactive; ? = inconclusive; · = not tested or not shown; ! = repeats disagree; [ ] = another dose, or the depositor's remark. Unless noted, calls follow the shape of the dose curve; as a rule, active = well fitted curve in the direction sought with a large enough effect; inconclusive = small, poorly fitted or top-dose-only effect, or another doubt; inactive = no such curve, though single readings can be large; an effect the other way counts as inactive or inconclusive. % is scaled to controls: 0 for no effect and ±100 for the full control effect.

SMILES	IL1B secr inh	TDP1 inh	Giardia kill	DT40 TDP1 no CPT	DT40 TDP1 CPT	ELG1 repair inh
O=C(COc1ccc([N+](=O)[O-])cc1)Nc1nc2c(s1)CCCC2	·	-5%	·	-20%	-5%	·
Cn1c(N)c(C(=O)COC(=O)c2cc(-c3ccco3)nc3ccccc23)c(=O)n(C)c1=O	-25	-5%	-2	16µM*	21µM*	12µM*
CCCCSCc1[nH]c(=O)[nH]c1C(=O)CCCCC(=O)OCC	5	5%	-2	-17%	-8%	7%
CN(C)C1=NCCN1CC1CCCC1	14	-5%	12	-13%	-16%	-3%
CCOC(=O)c1c(NC(=O)c2ccc(S(=O)(=O)N3CCC(C)CC3)cc2)sc2c1CCN(CC)C2	·	10%	·	21µM*	13µM*	·
COc1cc2nc(N3CCCCC3)nc(NC3CCN(Cc4ccccc4)CC3)c2cc1OC	·	·	·	3.2µM*	5µM*	·
Cc1ccc(NC(=O)COC(=O)c2ccc3ncsc3c2)c(C)c1	-19	·	·	-21%	12%	·
O=c1c(Cl)c(Cl)cnn1Cc1ccccc1Cl	-100*	-2%	4	1µM*	2.6µM*	10µM*
COC(=O)c1ccc(NC(=O)C(=O)c2c[nH]c3ccccc23)cc1	10	·	?	-18%	-1%	?
COc1ccc(CNC(=O)Nc2nc(C(N)Cc3ccc(Cl)cc3)cs2)cc1 (centres undefined)	?	·	·	18µM*	23µM*	·
CCOc1ccc(C(=O)Nc2ccc3oc(-c4ccc5ccccc5c4)nc3c2)cc1	·	2%[2.28 µM]	·	?	3.7µM*	·
CCC1CCCCN1S(=O)(=O)c1ccc(S(=O)(=O)N(Cc2ccccn2)CC2CCCO2)cc1 (centres undefined)	-1	2%	-14	23µM*	23µM*	18µM*
CC(C)c1ccc(CN(C)C(=O)c2ccc(S(=O)(=O)NCc3ccco3)cc2)cc1	16	2%[56.1 µM]	8	21µM*	21µM*	3%
CCN(C(=O)CN1C(=O)/C(=C/c2ccccc2F)SC1=S)C1CCS(=O)(=O)C1 (centres undefined)	17	6%	-19	?	?	-23%
CNS(=O)(=O)c1cn(CC(=O)N2CCN(c3ccccc3OC)CC2)cc1S(=O)(=O)NC	·	0%	·	-11%	-5%	·
O=C(CCS(=O)(=O)c1ccc(Cl)cc1)NCCc1c[nH]c2ccccc12	-4	5%	16	-16%	-25%	0%
CCOC(=O)C1=C(CN2CCCCC2)NC(=O)NC1c1ccc(C)cc1 (centres undefined)	·	0%	·	-12%	-14%	·
CCOc1cc(C2c3c(-c4ccccc4O)n[nH]c3C(=O)N2Cc2cccnc2)ccc1O (centres undefined)	·	0%	·	-12%	-27%	·
COc1ccc(N(CC(O)CN2CCOCC2)S(=O)(=O)c2ccccc2)cc1 (centres undefined)	13	·	-6	-7%	-25%	16%
Cc1cc(SCC(=O)N2c3ccccc3NC(=O)CC2C)nc2ccccc12 (centres undefined)	-9	·	·	16µM*	?	·
COc1ccc(C(=O)NCc2nnc(SCC(=O)N3CCc4ccccc43)n2CCc2ccccc2)cc1	6	-1%	7	?	?	15µM*
CC1(C(=O)NS(=O)(=O)C2CC2)CCCN(C(=O)c2cccc(Cl)c2)C1 (centres undefined)	-2	·	·	1.5µM*	7.3µM*	·
Cc1c(Cl)cccc1NC(=S)NCCc1ccc(F)cc1	-82*	·	15	-19%	-27%	2%
COc1ccccc1S(=O)Cc1ccc(C(=O)NC2CCCC2)o1 (centres undefined)	-9	-1%	-10	-18%	-15%	2%
CCOc1ccc(S(=O)(=O)NCc2cccnc2)c2ccccc12	10	2%	-1	-20%	-2%	-23%
SMILES	IL1B secr inh	TDP1 inh	Giardia kill	DT40 TDP1 no CPT	DT40 TDP1 CPT	ELG1 repair inh
Cc1ccc(NC(=S)NCC2CCN(C(C)c3ccccc3)C2)cc1 (centres undefined)	?	0%	7	16µM*	21µM*	6%
CCN(CC)c1cc(C)c2cc(NC(=O)c3cc(OC)cc(OC)c3)ccc2n1	·	6%	·	?	?	·
CC(=O)N1CCN(S(=O)(=O)c2cccc(C(=O)OCc3ccc(C(C)(C)C)cc3)c2)CC1	15	?	-9	8.2µM*	7.3µM*	-9%
CCOc1ccc(NS(=O)(=O)c2ccc3c(c2)CCCN3C(=O)C2CCC2)cc1	·	10%	·	?	?	·
Cc1ccc(S(=O)(=O)N(C)C)cc1NC(=O)COC(=O)/C=C/c1ccc2ccccc2n1	-106*	·	5	?	?	?
Cn1ccc2c(-c3cncc4ccccc34)cc3c(c21)C1CCC3C1 (centres undefined)	11	·	·	18µM*	?	·
FC(F)(F)Oc1ccc(Nc2nc(N3CCOCC3)nc(N3CCOCC3)n2)cc1	-5	0%	-3	16µM*	18µM*	?
CCOc1ccc(-c2cc(C(=O)N3CCC(C)CC3)c3ccccc3n2)cc1	-6	·	-17	?	?	·
Cc1cccc(N(C(=O)c2snc(C(N)=O)c2N)C(C(=O)NC2CCCC2)c2ccncc2)c1 (centres undefined)	23	·	-13	-1%	0%	-18%
COc1cccc2sc3ccc(C#CC4(O)CCCCC4)cc3c(=O)c12	-57*	·	-16	?	?	?
O=C(NCCC(=O)N1CCN(c2ccccn2)CC1)c1ccc([N+](=O)[O-])cc1	19	0%	13	3%	-19%	1%
O=C(CCCCn1c(=S)[nH]c2ccsc2c1=O)NCc1ccc2c(c1)OCO2	-3	-8%	-6	18µM*	?	-8%
CCOc1ccc(-c2cc(C(=O)NCCc3ccc(OC)c(OC)c3)[nH]n2)cc1	·	3%	·	?	?	·
O=C(O)c1cccc(S(=O)(=O)Nc2ccccc2Oc2ccccc2)c1	1	·	·	0%	-5%	·
Cc1c(O)ccc(/C=N/Nc2nc(-c3cccnc3)nc3ccccc23)c1O	-19	3%	-15	3.7µM*	5.2µM*	5.2µM*
CC(NCCC(c1ccccc1)c1ccccc1)c1ccccc1 (centres undefined)	?	5%	-1	5.2µM*	6.5µM*	?
